# Assay results: PubChem BioAssay (NCI)
# About 83,000 compounds went through this panel and 20% of them were active in at least one assay; those are over-represented in the sample as a whole.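 Growth was measured after 48 h exposure to one concentration of compound in 96-well plates. Values under 10 count as active.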 Unmarked numbers belong to inactive results. Calls of active or inactive are those of the source.
# Tests used:
# Assay in all cases: NCI-60 one-dose screen, 48 h (100 = growth as untreated, 0 = no growth, -100 = all killed)
# Conditions in all cases: 10 µM unless noted
# NCI-H23 lung = system: NCI-H23 lung
# NCI-H226 lung = system: NCI-H226 lung
# NCI-H322M lung = system: NCI-H322M lung
# HOP-62 NSCLC = system: HOP-62 NSCLC
# NCI-H460 lung = system: NCI-H460 lung
# HOP-92 NSCLC = system: HOP-92 NSCLC
# NCI-H522 lung = system: NCI-H522 lung
# A549/ATCC NSCLC = system: A549/ATCC NSCLC
# 786-0 renal = system: 786-0 renal
# COLO 205 colon = system: COLO 205 colon
# DU-145 prostate = system: DU-145 prostate
# K-562 leukemia = system: K-562 leukemia
# MALME-3M melanoma = system: MALME-3M melanoma
# MDA-MB-231 breast = system: MDA-MB-231 breast
# RXF 393 renal = system: RXF 393 renal
# SF-268 CNS = system: SF-268 CNS
# SF-295 CNS = system: SF-295 CNS
# SF-539 CNS = system: SF-539 CNS
# UACC-257 melanoma = system: UACC-257 melanoma
# M14 melanoma = system: M14 melanoma
SMILES,growth (NCI-H23 lung),growth (NCI-H226 lung),growth (NCI-H322M lung),growth (HOP-62 NSCLC),growth (NCI-H460 lung),growth (HOP-92 NSCLC),growth (NCI-H522 lung),growth (A549/ATCC NSCLC),growth (786-0 renal),growth (COLO 205 colon),growth (DU-145 prostate) [%],growth (K-562 leukemia),growth (MALME-3M melanoma),growth (MDA-MB-231 breast),growth (RXF 393 renal),growth (SF-268 CNS) [%],growth (SF-295 CNS),growth (SF-539 CNS),growth (UACC-257 melanoma),growth (M14 melanoma)
Cn1cc(-c2csc(-c3cn(CCNC(=O)OC(C)(C)C)c4ccccc34)n2)c2cccnc21,65.7%,55.9%,90.1%,72.5%,92.6%,56.6%,52.6%,78.8%,93.6%,73.3%,101,56.2%,82.8%,82.9%,105%,90.5,97.7%,93.1%,92.2%,61.1%
N#Cc1c(-c2ccco2)nc2c(c(-c3ccccc3)nn2-c2ccccc2)c1-c1ccc(O)cc1,99.7%,73.3%,81.9%,-50% (active),49.8%,76.1%,19.3%,46.9%,59.1%,3.62% (active),75.8,15.7%,35%,82.4%,101%,67.6,66.6%,82.5%,60.6%,65.6%
CC(C)(C)c1ccc(OCCCCCCCN2CCNCC2)cc1,51.9%,70.3%,53.6%,54%,-14.9% (active),33.3%,72.9%,44.9%,23.9%,-60.9% (active),45.6,0.406% (active),-50.4% (active),19.3%,28.2%,59.5,17.3%,67.3%,48.2%,45.2%
COc1ccc2c(c1)c1nc3cc(C)c(C)cc3nc1n2CCN(C)C,1.6% (active),7.41% (active),3.67% (active),20.3%,-22% (active),41%,6.94% (active),-75% (active),-60.8% (active),-23.8% (active),11.9,-2.38% (active),-30.8% (active),-2.89% (active),13.2%,31.3,4.6% (active),-13.2% (active),8.99% (active),4.45% (active)
CCN1CCN(C(=O)[C@]23CCC(C)(C)C[C@@H]2C2=CC[C@@H]4[C@@]5(C)C/C(=C/c6cccnc6)C(=O)C(C)(C)[C@@H]5CC[C@@]4(C)[C@]2(C)CC3)CC1,27.1%,32.9%,62.3%,44.5%,12.1%,9.8% (active),28.4%,13.5%,50.2%,25.9%,50,6.69% (active),30.3%,40.7%,-7.84% (active),37.6,16.7%,41.5%,3.05% (active),34.4%
COc1ccc2c(c1)c(-c1nc(-c3cn(C)c4ncccc34)cs1)cn2CCN,81.2%,84.2%,77.2%,77.1%,31.7%,57.8%,93%,45.7%,94.4%,77%,69.6,68.6%,105%,63.3%,96.1%,95.8,99.1%,89.1%,98.3%,97.3%
C=C(C)[C@@H]1CC[C@]2(C)[C@H](CC[C@@H]3[C@H]4[C@H]5OC[C@@]4(CCC5(C)C)CC[C@]32C)[C@@]1(C)CCCN,83.3%,100%,30.9%,96.3%,-28.6% (active),50.9%,97.6%,55.1%,49.1%,-58.2% (active),66.2,3.82% (active),-48.5% (active),16.7%,17.4%,92.1,-4.38% (active),87%,101%,25.8%
Brc1cnc2[nH]cc(-c3nnc(-c4ccccc4)o3)c2c1,78.5%,66.4%,77.5%,85.2%,80.9%,74.7%,76.7%,81.2%,73.6%,82.9%,57.9,73.3%,78.9%,63%,26.8%,81.2,85.8%,89.6%,112%,76.6%
